# Hit rate of the full screen: of about 63,000 compounds, about 1,100 (1.7%) were called active. Cut-off read from the data, not from the text of the source: active = cytotoxicity above about 50%; inactive = the rest. Only a selection was taken, and actives are over-represented in it overall. Entries with a potency or affinity are not part of this list.
# Test: HPDE-C7 pancreatic duct cell viability loss – fluorescence, HTS (AID 430);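 note: cells exposed to compound for 48 hours before viability readout; 0% = vehicle and 100% = reference cytotoxic drug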
# Settings: HPDE-C7 pancreatic duct cells viability, at 10 µM, stronger effect = higher value
row,SMILES,cytotoxicity
1,CCOC(=O)c1cn(CC)c2cc(N3CCCCC3)c(F)cc2c1=O,3.7% (inactive)
2,Cc1cccc(N(C(=O)Cn2nnc3ccccc32)C(C(=O)NCc2ccco2)c2ccncc2)c1 (configuration not stated),5.1% (inactive)
3,Cc1ccc2[nH]c3c(N4CCN(Cc5ccc6c(c5)OCO6)CC4)ncnc3c2c1,30.3% (inactive)
4,CCNc1nc(NC(C)C)nc(N(C#N)Cc2ccccc2)n1,6.3% (inactive)
5,CCOC(=O)N1CCN(C(=O)c2ccc3c(c2)sc2nc(-c4ccccc4)cn23)CC1,2.8% (inactive)
6,O=C(c1ccccc1F)N1CCN(S(=O)(=O)c2ccc(S(=O)(=O)N3CCCCC3)cc2)CC1,-2.6% (inactive)
7,Oc1ccc(Br)cc1-c1cc(-c2ccccc2F)[nH]n1,12.4% (inactive)
8,CCOC(=O)c1oc2ccc(S(=O)(=O)n3nc(-c4ccc(OC)cc4)cc3N)cc2c1C,54.2% (active)
9,OCCN1CCN(C(=S)c2ccc(Cl)cc2)CC1,-26% (inactive)
10,CC1(C)Cc2c(sc3nc(SCC(=O)NCc4ccco4)n(-c4ccccc4)c(=O)c23)CS1,3.1% (inactive)
11,Cc1cccc(N(Cc2nnc3n2CCCCC3)C(=O)Nc2ccccc2)c1,-21.7% (inactive)
12,COC(=O)c1c(NC(=O)c2ccc(Br)s2)sc2c1CCC2,53.5% (active)
13,COc1cccc(C2=NOC(C(=O)NC(C)(C)C)C2)c1 (configuration not stated),-11.2% (inactive)
14,O=C(Nc1ccc(NC(=O)C2CC2)nc1)c1ccccn1,-20.6% (inactive)
15,O=C(NCc1ccccn1)c1ccc(=O)oc1,0.8% (inactive)
16,Cc1sc2nc3n(c(=O)c2c1C)CCCS3,3.5% (inactive)
17,COC(=O)CSc1nc2ccc(NC(C)=O)cc2s1,-5.9% (inactive)
18,COc1ccc(-c2oc(/N=C/N3CCOCC3)c(C#N)c2-c2ccc(OC)cc2)cc1,-7.7% (inactive)
19,OC1CCCN(Cc2cccc3ccccc23)C1 (configuration not stated),4.1% (inactive)
20,CCOc1ccc(OCC)c(S(=O)(=O)N2CCCCC2C)c1 (configuration not stated),-8.3% (inactive)
21,O=C(NCCc1c[nH]c2ccccc12)c1ccc(S(=O)(=O)NCc2ccco2)cc1,51.9% (active)
22,O=C(O)c1ccc(CN2C(=O)CSC2=S)cc1,19.2% (inactive)
23,O=C(Nc1c2c(nn1-c1ccc(F)cc1)CSC2)c1ccc(S(=O)(=O)N2CCOCC2)cc1,-9.4% (inactive)
24,Cc1cccc(S(=O)(=O)C(C#N)c2nc3ccccc3nc2N2CC(C)OC(C)C2)c1 (configuration not stated),7.1% (inactive)
25,CC(NC(=O)NCC1CCCO1)(C(F)(F)F)C(F)(F)F (configuration not stated),-16% (inactive)
26,Oc1cccc2ccc(Nc3ccccn3)nc12,119% (active)

row,SMILES,cytotoxicity
1,Cc1cccc(OCC(O)Cn2c(-n3nc(C)cc3C)nc3c2c(=O)[nH]c(=O)n3C)c1 (configuration not stated),-2.9% (inactive)
2,COc1ccc(NS(=O)(=O)c2ccc(C)c(C(=O)O)c2)cc1,5% (inactive)
3,CC1=NOC2(C1)N(C)c1ccccc1C2(C)C (configuration not stated),-10.1% (inactive)
4,Cc1noc(C(=O)Nc2sc3c(c2C#N)CCC3)c1Cl,19% (inactive)
5,CCOC(=O)c1nc2ccccc2s1,-0.3% (inactive)
6,CCCS(=O)(=O)c1c(S(=O)(=O)CCC)c2ccccn2c1C(=O)OC,-3.7% (inactive)
7,CC(C)OC(=O)c1cn(-c2ccccc2)nc1-c1ccco1,4.8% (inactive)
8,Nc1ccc2c(c1)-c1ccccc1S(=O)(=O)N2,14.6% (inactive)
9,CCN(CC)C(=O)CSc1nc(C)cc(-c2cccs2)c1C#N,9.8% (inactive)
10,O=C(CSc1nnc(-c2cc3ccccc3cc2O)n1Cc1ccco1)c1ccc(F)cc1,-5.2% (inactive)
11,COc1ccc2c(C)nc(Nc3nc(C)cc(=O)[nH]3)nc2c1,80.7% (active)
12,CCOC(=O)CN1C(=O)C(=O)c2cccc(C)c21,-46.9% (inactive)
13,CN1CCN(S(=O)(=O)c2ccc3c4c(cccc24)C(=O)N3)CC1,5.6% (inactive)
14,COc1ccc(Cl)cc1N1CC(C(=O)Nc2nccs2)CC1=O (configuration not stated),2.4% (inactive)
15,N#CCSc1nnc(COc2cccc3ccccc23)n1-c1ccccc1,37.6% (inactive)
16,COc1ccc(C(NC(=O)c2ccco2)c2ccc(OC)c(OC)c2)cc1OC,-8.3% (inactive)
17,Cc1cc2n(n1)C(c1ccc(O)cc1)Nc1ccccc1-2 (configuration not stated),7.9% (inactive)
18,COc1ccc(OC)c(NC(=O)C2=C(C)Nc3ncnn3C2c2cccs2)c1 (configuration not stated),4.9% (inactive)
19,N#Cc1c(NC(=O)c2cc(C3CC3)on2)sc2c1CCC2,65.1% (active)
20,Oc1c(/C=N/c2ncn[nH]2)ccc2ccccc12,54.2% (active)
21,O=C(c1ccco1)c1nnn(Cc2ccccc2)c1-c1ccccc1,-7.7% (inactive)
22,Cc1cc(C(=O)Nc2nnc(C3CCCCC3)s2)cs1,6.3% (inactive)
23,C=CCn1c(NCCO)nc2sc3c(c2c1=O)CCC3,62.9% (active)
24,Cc1ccc2c(c1)[nH]c1c(N3CCN(Cc4ccccc4)CC3)ncnc12,82.2% (active)
25,CCC(=O)c1ccc(O)cc1,-18.7% (inactive)
26,CCC(C)n1cnc2c(c1=O)c1nc3ccccc3nc1n2Cc1ccc2c(c1)OCO2 (configuration not stated),26.8% (inactive)

row,SMILES,cytotoxicity
1,COc1ccc(-c2nc(C#N)c(NCCCN3CCOCC3)o2)cc1,-6.6% (inactive)
2,CCc1cccc(NC(=O)C2CCCN(S(=O)(=O)c3c(C)[nH]c(=O)[nH]c3=O)C2)c1 (configuration not stated),-1.3% (inactive)
3,O=C1c2ccccc2C(=O)N1CC#CCN1CCN(C2CCCCC2)CC1,2.6% (inactive)
4,COCCNC(=O)C(c1ccc(Cl)cc1)N(C(=O)CCC(=O)Nc1ccccn1)C1CCCC1 (configuration not stated),-1.7% (inactive)
5,COc1ccc(Cn2nnnc2CN2CCOCC2)cc1,-5.5% (inactive)
6,CS(=O)(=O)Nc1ccc(C(=O)NCCSCc2ccco2)cc1,-13.9% (inactive)
7,CC(C)(C)c1cc(Br)ccc1OCC(=O)Nc1ncn[nH]1,21.9% (inactive)
8,O=C(Nc1cccnc1)c1cc(-c2cccs2)on1,14.1% (inactive)
9,CCN1CCN(C(=O)c2nn(-c3ccc(OC)cc3)c(=O)c3c2c2ccccc2n3C)CC1,-10.7% (inactive)
10,CCOC(=O)CSc1nc(N)cc(=O)[nH]1,-12% (inactive)
11,CCOC(=O)c1ccc(NC(=O)C23CCC(C)(C(=O)O2)C3(C)C)cc1 (configuration not stated),-7.6% (inactive)
12,Cc1ccc2nc(Nc3nc(=O)c4ccccc4n3C)nc(C)c2c1,13.7% (inactive)
13,Oc1ccccc1-c1cc(-c2ccccc2Cl)[nH]n1,-4.7% (inactive)
14,CCCn1c(C)cc(=O)c2cc(NC(=O)c3ccccn3)ccc21,16.1% (inactive)
15,O=c1oc2cc(O)ccc2c2c1CCCC2,30.9% (inactive)
16,CN(C)c1nc(SCCOC(=O)Nc2ccccc2)nc(N(C)C)n1,19.3% (inactive)
17,CCC(C)(C)n1nnnc1C(c1cc2cc(OC)c(OC)cc2[nH]c1=O)N1CCc2ccccc21 (configuration not stated),11.4% (inactive)
18,Cc1cccc(C(C)(C)C)c1OCCn1ccnc1,8.6% (inactive)
19,Nc1c(C(=O)NC2CCCCC2)c2nc3ccccc3nc2n1/N=C/c1ccco1,5.1% (inactive)
20,CCOC(=O)c1[nH]c(C)c(C(=O)Nc2cc(OC)ccc2OC)c1C,43.5% (inactive)
21,CCOC(=O)Cn1c(=O)oc2cc(S(=O)(=O)N3CCCc4ccccc43)ccc21,3.6% (inactive)
22,COc1ccc(C(CC(=O)O)NC(=O)c2ccco2)cc1OC (configuration not stated),-6.5% (inactive)
23,Cc1c(NC(=O)OCCSc2nc(N(C)C)nc(N(C)C)n2)sc(=S)n1C,59.5% (active)
24,O=C(c1cnc2n(c1=O)CCS2)N1CCN(c2ccc(Cl)c(Cl)c2)CC1,-3.5% (inactive)
25,CCOC(=O)N1CCN(C(=O)CSc2nnc(Cn3c(=O)sc4ccccc43)n2C)CC1,-4.9% (inactive)
26,COC(=O)CN1CCN(C(=O)c2ccc(F)cc2)c2ccccc2C1,-14.6% (inactive)

row,SMILES,cytotoxicity
1,CCOC(=O)COn1c(=O)c[n+]([O-])c2ccccc21,-1.5% (inactive)
2,COc1ccc(NC(=O)CC2CCCCC2)cc1OC,-11.1% (inactive)
3,O=C(O)C1CCN(C(=O)c2ccccc2C(=O)N2CCC(C(=O)O)CC2)CC1,-9.9% (inactive)
4,CCOC(=O)/C=C(\C)Sc1cc(=O)oc2ccccc12,78.4% (active)
5,Cn1c(=O)[nH]c(=O)c2c1nc(N1CCN(c3cccc(Cl)c3)CC1)n2CCCc1ccccc1,5.2% (inactive)
6,COc1ccc(C(c2sc3nc(C)nn3c2O)N2CCC(O)CC2)cc1OC (configuration not stated),-15.1% (inactive)
7,CCN(CCNC(=O)c1cccc(N2CCCC2=O)c1)c1ccccc1,-9.5% (inactive)
8,CCCn1c(N)c(N(C)C)c(=O)n(CC(=O)Nc2ccc(OC(F)(F)F)cc2)c1=O,-2.7% (inactive)
9,Cn1c(=O)c(=O)n(C)c2cc(S(=O)(=O)N3CCN(c4cccc(C(F)(F)F)c4)CC3)ccc21,71.5% (active)
10,CCn1c2c(c3cc(Cl)ccc31)CCCC2=O,-0.8% (inactive)
11,O=C(Nc1c(C(=O)N2CCCCC2)cnn1-c1ccccc1)c1ccco1,-10.4% (inactive)
12,CC(C)c1ccc(Nc2nc(NCc3ccco3)nc(N3CCOCC3)n2)cc1,27.5% (inactive)
13,COc1ccc2nc(-c3ccccc3)[nH]c2c1,-3.7% (inactive)
14,CC(NC(=O)Cc1ccsc1)c1ccc(S(N)(=O)=O)cc1 (configuration not stated),5.5% (inactive)
15,O=C(c1cc(-c2cccs2)on1)N1CCN(c2ccc(F)cc2)CC1,11.3% (inactive)
16,O=C(CN1C(=O)CSc2ccccc21)NCCC1=CCCCC1,-11% (inactive)
17,Cc1cc(N2C(=O)C(=O)/C(=C(/O)c3ccc(F)cc3)C2c2ccc(F)cc2)no1 (configuration not stated),23.3% (inactive)
18,c1csc(CSc2nc3ccccc3s2)c1,-16.5% (inactive)
19,CCOC(=O)N1CCN(S(=O)(=O)c2ccc(F)cc2)CC1,-1.6% (inactive)
20,Cn1c(SCc2ccccc2)nnc1-c1ccncc1,-1.5% (inactive)
21,CCCCP(=O)(CCCC)Cc1ccccc1O,-0.6% (inactive)
22,O=C(c1coc(=O)c(Br)c1)N1CCOCC1,-0.3% (inactive)
23,O=C(Nc1ccc2c(c1)OCO2)C(c1ccccc1)N1CCCCC1 (configuration not stated),-14% (inactive)
24,Cc1ccc(C(=O)C2=C(O)C(=O)N(c3ncccn3)C2c2cccc(Cl)c2)o1 (configuration not stated),22.7% (inactive)

# — PubChem BioAssay AID430 (Sanford-Burnham Center for Chemical Genomics, 2006)
